Compound activity as filed in PubChem BioAssay.
Pf growth 96h: P. falciparum growth inhibition at 96 hour, primary screen for plastid delayed-death inhibitors. P. falciparum luciferase reporter growth, 96 h. Potency, µM (titrated, usually from 28.7 µM), most hits filed as inhibitors. 6.9% of 320,000 active. AID 504834
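Two-generation exposure (96 h) targets delayed-death phenotype. Reporter parasites carrying integrated firefly luciferase, in red cells at 2% hematocrit and 0.05% parasitemia final, kept at 37 C, 5% CO2; luminescence loss indicates inhibition.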
Pf growth 48h: P. falciparum growth inhibition at 48 hours (one generation); AID 504832; 5.9% of 310,000 active; P. falciparum luciferase growth in erythrocytes, 48 h; Potency, µM (highest dose often 28.7 µM), usual class: inhibitors
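Luciferase-expressing P. falciparum in infected erythrocytes (2% hematocrit, 0.1% parasitemia final) in RPMI 1640/0.5% Albumax were exposed to compound for 48 hours at 37 C, 5% CO2; growth read as luminescence.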
Shiga toxin inh: blocks Shiga toxin action in Vero cells; inhibition, % at 38.7 µM; Vero cells, Shiga toxin protein synthesis inhibition reporter; 9.2% of 290,000 active; in the data active = inhibition mostly above about 28%, no sharp cut-off; inactive = mostly below about 43%
NS1 function inh: influenza NS1 inhibition | Potency, µM (series often up to 46.1 µM) | 0.4% of 270,000 active | AID 2326; calls by dose curve; note: actives are rising curves; nearly all actives have a fitted effect of over 50% in size
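Recovery from NS1-induced slow growth read by OD600 in budding yeast switched to galactose assay medium (pH 6.0, -URA) at 1:100 dilution. Compound 23 nl per well; the matching strain lacking NS1 serves as control.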
Cycloheximide cs: counter-screen hit for Shiga toxin inhibitors, cycloheximide; cell reporter, cycloheximide protein synthesis inhibition counterscreen; 12% of 300,000 active; max response, %; in the data active = max response mostly above about 13%, no sharp cut-off; inactive = mostly below about 14%; note: read at 38.3 µM for the half of the compounds with a filed dose
Large screens that a line does not name were inactive. The list is not random: actives were taken first. Their share in the collection is about 21%. Unless noted, calls come from the whole dose curve; as a rule, active = well fitted inhibition curve with a large enough effect; inconclusive = small, poorly fitted or top-dose-only effect, or another doubt; inactive = no such curve, though single readings can be large or run the other way.

O=C(Nc1ccc(F)cc1F)c1ccccc1-c1ccccc1	none
CCOC(=O)C1=NN(c2cccc(Cl)c2)C2=NC(C)=C(C(=O)OC)C(c3cccs3)N12 (configuration not stated)	Pf growth 48h inconclusive
COc1ccc(CCCn2ncc3c2nc(N)n2nc(-c4ccco4)nc32)cc1	none (no result: Pf growth 96h, Pf growth 48h, NS1 function inh)
CCCCn1c(N)c(N(Cc2ccccc2OC)C(=O)CCSC)c(=O)[nH]c1=O	Pf growth 96h inconclusive
O=C1OC(/C=C/c2ccccc2)=NC/1=C\c1cccnc1	none (no result: NS1 function inh)
CCN(CC)c1ccc(NC(=O)CSc2nc3ccccc3c(=O)n2-c2cc(S(=O)(=O)N(C)C)ccc2C)cc1	Pf growth 96h inconclusive, Pf growth 48h 8.3µM, NS1 function inh inconclusive
COc1ccc(OCCNC(=O)CCCO)cc1	none
Cc1cc(=O)n2c3ccccc3n(CC(O)CN3CCC(C)CC3)c2c1C#N (configuration not stated)	Pf growth 96h inconclusive, Pf growth 48h inconclusive
COc1ccccc1NC(=O)C(C)OC(=O)CCNS(=O)(=O)c1ccc(C)c(C)c1 (configuration not stated)	none (no result: Shiga toxin inh, NS1 function inh, Cycloheximide cs)
Cc1ccccc1-c1nnc(-c2cccs2)o1	Shiga toxin inh 85, Cycloheximide cs 58
NC(=O)c1cc2ccccc2oc1=NCc1ccccc1	none
COc1ccc(NC(=O)C2=C(C)Nc3nc(CCCO)nn3C2c2ccc(OC)c(OC)c2)cc1 (configuration not stated)	none
COC(=O)[C@@H]1C[C@H]2CC[C@H](O)C[C@H]2N1Cc1ccccc1OS(=O)(=O)c1ccc(C)cc1	Pf growth 96h inconclusive, Pf growth 48h 10.4µM
O=C(CN1C(=O)C2CC=C(Cl)CC2C1=O)Nc1ccc(C(=O)O)cc1 (configuration not stated)	Pf growth 96h 13µM
Cc1occc1-c1nnc(SCc2cc(=O)n3cc(Br)ccc3n2)n1C	Pf growth 96h inconclusive
Cc1ccc(/C=N/NC(=O)c2ccncc2)s1	Pf growth 48h inconclusive
Oc1ccccc1/C=N/N1CCCCC1	Shiga toxin inh 85, Cycloheximide cs 40 (no result: NS1 function inh)
COc1ccc(/C=N/NC(=O)c2ccccc2O)cc1Cn1nnc2ccccc21	Shiga toxin inh 50, Cycloheximide cs 22
c1cncc(C(c2nnnn2C2CCCC2)N2CCCC2)c1 (configuration not stated)	Pf growth 96h 9.28µM
CCC(C)N(C(=O)CSc1nc2ccc(OC)cc2[nH]1)C1CCS(=O)(=O)C1 (configuration not stated)	none (no result: Shiga toxin inh, NS1 function inh, Cycloheximide cs)
COc1cc(NC(=O)CCc2nnc3ccc(N4CCCCC4)nn23)cc(OC)c1OC	Pf growth 96h 10µM, Pf growth 48h inconclusive
Cc1cccc(Nc2nc(-c3ccc(O)cc3O)cs2)n1	Shiga toxin inh 109, Cycloheximide cs 38
Cc1ccc(Cl)cc1N1CCN(Cc2cc(=O)n3ccsc3n2)CC1	none
CCOC(=O)c1cnc(NCc2ccccc2)nc1C	Shiga toxin inh 55, Cycloheximide cs 44
COC(=O)NCCOc1nc(N(C)C)nc(N(C)C)n1	none
O=C(CCl)c1cc2c3c(c1)CC(=O)N3CCC2	Pf growth 96h inconclusive, Pf growth 48h inconclusive
Cc1csc(NC(=O)c2cc3c(C)nn(Cc4ccccc4Cl)c3s2)n1	Pf growth 48h inconclusive, Cycloheximide cs 42
CCCc1cc2c(=O)c(-c3nc4ccccc4s3)c(COCC(=O)O)oc2cc1O	Shiga toxin inh 95, Cycloheximide cs 43 (no result: NS1 function inh)
O=C(c1cc(-c2cccc(Cl)c2)on1)N1CCN(c2ccccc2)CC1	none
COc1ccc(N2CC(C(=O)OCC(=O)NCc3ccccc3)CC2=O)cc1 (configuration not stated)	none
CC(=O)OCC1(C)CN(c2ccccc2)N(C(=O)c2ccc(F)cc2)C1=O (configuration not stated)	none (no result: NS1 function inh)
CCc1nc(CN(C)C(=O)C2CCC(=O)N(Cc3cccc(F)c3)C2)no1 (configuration not stated)	none
Cc1ccc(-c2nnc(CSc3nnc(COc4cccc5ccccc45)n3-c3ccccc3)o2)cc1	Pf growth 96h 13.1µM, NS1 function inh inconclusive (no result: Pf growth 48h)
Cc1nn(-c2ccccc2)c(C)c1/C=N\N1CCN(c2ccc(Cl)cc2)CC1	Pf growth 96h inconclusive, Pf growth 48h 13.1µM
COc1cc(C(=O)Nc2nnc(CC(=O)NCc3ccccc3)s2)cc(OC)c1OC	none
COc1ccc(S(=O)(=O)Nc2ccc(F)cc2)cc1N(C)S(=O)(=O)c1ccc(Cl)cc1	Pf growth 48h 5.2µM
CCN(CC)S(=O)(=O)c1ccc(N2CCOCC2)c(NC(=O)c2ccc3ccccc3c2)c1	Pf growth 96h 11.7µM, Pf growth 48h inconclusive
CC[n+]1c(/C=C/c2c[nH]c3ccccc23)ccc2cc(C)ccc21	Pf growth 48h inconclusive (no result: NS1 function inh)
FC(F)(F)c1cccc(-n2cc(-c3ccccc3)[nH]c2=S)c1	Pf growth 48h 12µM, NS1 function inh inconclusive
Cc1noc(C)c1CSc1cc(C)c2ccccc2n1	none
Cc1nc2nc(SCC(=O)N3CCC4(CC3)OCCO4)nn2c(C)c1Cc1ccccc1	none (no result: Pf growth 48h)
FC(F)(F)c1ccc(CSc2ccccn2)cc1	Shiga toxin inh 53, Cycloheximide cs 19
CC(C)Nc1nc2ccccc2c(=O)[nH]1	Pf growth 96h 10µM
O=C(Nc1nccs1)c1ccc(-c2ccc(Cl)cc2Cl)o1	Shiga toxin inh 49.7, Cycloheximide cs 26.3
Cc1ccc(CN(c2ccc(C(=O)NCC3CCCO3)cc2)S(C)(=O)=O)cc1 (configuration not stated)	none
O=c1nc(-c2ccccc2)nc(-c2ccccc2)[nH]1	none
O=C(Nc1nnc(SCCC2OCCO2)s1)C1CC(=O)N(c2ccc(F)cc2)C1 (configuration not stated)	Pf growth 96h 10µM, Pf growth 48h inconclusive
COc1ccc(N2CCN(C(=O)CC3NC4CCCCC4NC3=O)CC2)cc1 (configuration not stated)	Pf growth 96h 12µM
NC(=O)c1cc(S(=O)(=O)Nc2ccc(OC(F)(F)F)cc2)cs1	Pf growth 96h inconclusive, Pf growth 48h 13µM
Cc1ccc(NC(=O)CN2C(=O)c3ccccc3C2=O)nc1	Pf growth 96h inconclusive
COc1ccc(NS(=O)(=O)c2csc(C(=O)Nc3ccccc3)c2)cc1	Pf growth 96h inconclusive
CCc1nc2ccccc2n1CC(=O)OCC(=O)N(CC(C)C)c1c(N)n(Cc2ccccc2)c(=O)[nH]c1=O	none (no result: Shiga toxin inh, NS1 function inh, Cycloheximide cs)
O=[N+]([O-])c1cccc(/C=C/c2ccccn2)c1	Shiga toxin inh 54, Cycloheximide cs 29
CCn1cc(C(=O)NCCCOC(C)C)c(=O)c2cc(S(=O)(=O)N3CCC(C)CC3)ccc21	Pf growth 96h 1µM, Pf growth 48h inconclusive
COc1ccc(NC(=O)NC2CCCCCCC2)cc1OC	Pf growth 96h inconclusive, Cycloheximide cs 39
CCS(=O)(=O)N1CCC(C(=O)Nc2cc(Cl)ccc2O)CC1	none
O=C(Nc1ccccc1)OCc1cncs1	Shiga toxin inh 32
COc1cc(NC(=O)Cc2ccccc2)nc(OC)n1	none (no result: Pf growth 48h)
C/C(CC(=O)Nc1ccccn1)=N\NC(=O)c1cccc(C)c1	Shiga toxin inh 39.6, Cycloheximide cs 21.2
O=C(CCC(=O)Nc1cccc(Cl)c1)N/N=C/c1cc([N+](=O)[O-])ccc1O	Pf growth 48h inconclusive (no result: NS1 function inh)
COc1ccc(-c2c(-c3ccc(OC)c(C)c3O)n[nH]c2C)cc1	Pf growth 96h 11.7µM
COC(=O)c1c(NC(=O)c2nc3ccccc3s2)sc2c1CCN(C(C)=O)C2	Pf growth 96h 10µM (no result: Pf growth 48h)
COc1ccccc1/C=C/c1nc(S(=O)(=O)c2ccccc2)c(N2CCC(C(N)=O)CC2)o1	Pf growth 96h inconclusive
CC(C)OCCCNC(=O)c1ccc(NC(=O)C2=CSCCO2)cc1	none
COc1ccccc1/C=C/C=N/N1CCN(Cc2ccccc2)CC1	Cycloheximide cs 13
